Measurements reported in PubChem BioAssay (NCATS).
Values joined by “and” are separate entries in the source; they are usually repeats but may differ in a detail not shown here. Identical values can stand only once. Results filed as inconclusive are left out. A call without a number means that no potency is given here. Values without a mark were called inactive. Active and inactive are the calls of the source. The call rests on the fitted dose curve; in most records, active means well fitted inhibition curve with a large enough effect; inconclusive means small, poorly fitted or top-dose-only effect; inactive means flat fitted curve, though single readings scatter.

What was measured:
[1] = system: CRL-7250; assay: Cytotoxic Profiling of Annotated Libraries Using Quantitative High-Throughput Screening (AID 1296008); conditions: Five cell lines viability, CellTiter-Glo ATP luminescence, 48-72 h; max response: active compounds read low; further: potency means the concentration at half of the fitted maximal effect
Method in brief: (§1)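 Cells exposed to compounds for 48 or 72 hr at 37 degrees Celsius. Viability read as ATP-coupled luminescence with CellTiter-Glo after 10 min at room temperature.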

[2] = system: HaCat; assay: as above; conditions: Five cell lines viability, CellTiter-Glo ATP luminescence, 48-72 h; max response: active compounds read low
Method in brief: as §1

[3] = system: KB-3-1; assay: as above; conditions: Five cell lines viability, CellTiter-Glo ATP luminescence, 48-72 h; max response: active compounds read low
Method in brief: as §1

[4] = system: NIH3T3; assay: as above; conditions: Five cell lines viability, CellTiter-Glo ATP luminescence, 48-72 h; max response: active compounds read low
Method in brief: as §1

[5] = system: HACAT; assay: qHTS assay to identify novel small-molecules to repurpose for Merkel cell carcinoma treatment (AID 1296009); conditions: MCC and control cell lines, CellTiter-Glo viability, 72 h; at 44.8 µM (top of the series) unless noted
Method in brief: (§2)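 Cells were treated for 72 hr at 37 degree celsius with compounds in 8- or 11-point dose response. Viability was read by CellTiter-Glo luminescence, normalized to no-cell (cytotoxicity) and DMSO controls.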

[6] = system: JCK; assay: qHTS profiling for inhibitors of Plasmodium falciparum proliferation (AID 504749); further: potency means the concentration at half of the fitted maximal effect; conditions: P. falciparum in erythrocytes, SYBR Green DNA, 72 h; series mostly up to 28.7 µM
Method in brief: (§3)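 P. falciparum-infected erythrocytes (0.3% parasitemia, 2.5% hematocrit) incubated with compound 72 h at 37 C, 5% CO2. Parasite DNA detected by SYBR Green after lysis, overnight at room temperature; normalised to 0.29 uM artemisinin and DMSO.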

[7] = system: N140; assay: as above; conditions: P. falciparum in erythrocytes, SYBR Green DNA, 72 h; series mostly up to 28.7 µM
Method in brief: as §3

[8] = system: P93_24; assay: as above; conditions: P. falciparum in erythrocytes, SYBR Green DNA, 72 h; series mostly up to 28.7 µM
Method in brief: as §3

[9] = system: P94_40; assay: as above; conditions: P. falciparum in erythrocytes, SYBR Green DNA, 72 h; series mostly up to 28.7 µM
Method in brief: as §3

[10] = system: PAD; assay: as above; conditions: P. falciparum in erythrocytes, SYBR Green DNA, 72 h; series mostly up to 28.7 µM
Method in brief: as §3

[11] = system: PC15; assay: as above; conditions: P. falciparum in erythrocytes, SYBR Green DNA, 72 h; series mostly up to 28.7 µM
Method in brief: as §3

[12] = system: PC26; assay: as above; conditions: P. falciparum in erythrocytes, SYBR Green DNA, 72 h; series mostly up to 28.7 µM
Method in brief: as §3

[13] = system: PC49; assay: as above; conditions: P. falciparum in erythrocytes, SYBR Green DNA, 72 h; series mostly up to 28.7 µM
Method in brief: as §3

[14] = system: SC27B; assay: as above; conditions: P. falciparum in erythrocytes, SYBR Green DNA, 72 h; series mostly up to 28.7 µM
Method in brief: as §3

[15] = system: TAB109; assay: as above; conditions: P. falciparum in erythrocytes, SYBR Green DNA, 72 h; series mostly up to 28.7 µM
Method in brief: as §3

[16] = system: TAB113; assay: as above; conditions: P. falciparum in erythrocytes, SYBR Green DNA, 72 h; series mostly up to 28.7 µM
Method in brief: as §3

[17] = system: TAB165; assay: as above; conditions: P. falciparum in erythrocytes, SYBR Green DNA, 72 h; series mostly up to 28.7 µM
Method in brief: as §3

[18] = system: W2; assay: as above; conditions: P. falciparum in erythrocytes, SYBR Green DNA, 72 h; series mostly up to 28.7 µM
Method in brief: as §3

[19] = system: HEK293T; assay: qHTS assay to identify novel small-molecules to repurpose for Merkel cell carcinoma treatment (AID 1296009); conditions: MCC and control cell lines, CellTiter-Glo viability, 72 h; at 44.8 µM (top of the series) unless noted
Method in brief: as §2
Further: nearly all actives have a fitted effect of over 60% in size.

CCN(CC)CC#CCOC(=O)C(O)(c1ccccc1)C1CCCCC1 (stereo not drawn)
outcome [1]: inactive
outcome [2]: inactive
max response [3]: 11.1% and 9.45%
outcome [4]: inactive
outcome [5]: inactive

Nc1[nH]c(=O)ncc1F
Potency [6]: inactive
Potency [7]: inactive
Potency [8]: inactive
Potency [9]: inactive
Potency [10]: inactive
Potency [11]: inactive
Potency [12]: inactive
Potency [13]: inactive
Potency [14]: inactive
Potency [15]: inactive
Potency [16]: inactive
Potency [17]: inactive
Potency [18]: inactive

Cc1ncc([N+](=O)[O-])n1CCO
Potency [6]: inactive
Potency [7]: inactive
Potency [8]: inactive
Potency [9]: inactive
Potency [10]: inactive
Potency [11]: inactive
Potency [12]: inactive
Potency [13]: inactive
Potency [14]: inactive
Potency [15]: inactive
Potency [16]: inactive
Potency [17]: inactive
Potency [18]: inactive

Nc1ccc(S(=O)(=O)Nc2ccccn2)cc1
Potency [6]: inactive
Potency [7]: inactive
Potency [10]: inactive
Potency [11]: inactive
Potency [12]: inactive
Potency [13]: inactive
Potency [14]: inactive
Potency [15]: inactive
Potency [16]: inactive
Potency [17]: inactive
Potency [18]: inactive
outcome [5]: inactive
outcome [19]: inactive

CCCc1nc(C)c2c(=O)[nH]c(-c3cc(S(=O)(=O)N4CCN(CC)CC4)ccc3OCC)nn12
Potency [6]: inactive
Potency [8]: 8910 nM (active)
Potency [9]: inactive
Potency [12]: inactive
Potency [15]: inactive
Potency [16]: inactive

Nc1nc(N)c2nc(CNc3ccc(C(=O)NC(CCC(=O)O)C(=O)O)cc3)cnc2n1 (stereo not drawn)
Potency [6]: inactive
Potency [7]: inactive
Potency [8]: inactive
Potency [9]: inactive
Potency [10]: inactive
Potency [11]: inactive
Potency [12]: inactive
Potency [13]: inactive
Potency [14]: inactive
Potency [15]: inactive
Potency [16]: inactive
Potency [17]: inactive
Potency [18]: inactive
Potency [1]: 118 nM (active)
max response [2]: 4.29%
Potency [3]: 33.2 nM (active)
Potency [4]: 93.5 nM (active)

N[C@@H](Cc1ccc(O)c(O)c1)C(=O)O
Potency [12]: inactive

NC(=O)c1cccnc1
Potency [6]: inactive
Potency [7]: inactive
Potency [8]: inactive
Potency [9]: inactive
Potency [10]: inactive
Potency [11]: inactive
Potency [12]: inactive
Potency [13]: inactive
Potency [14]: inactive
Potency [15]: inactive
Potency [16]: inactive
Potency [17]: inactive
Potency [18]: inactive
outcome [5]: inactive
outcome [19]: inactive

CCc1c2c(nc3ccc(OC(=O)N4CCC(N5CCCCC5)CC4)cc13)-c1cc3c(c(=O)n1C2)COC(=O)[C@]3(O)CC
Potency [6]: inactive
Potency [7]: inactive
Potency [8]: inactive
Potency [9]: inactive
Potency [10]: inactive
Potency [11]: inactive
Potency [12]: inactive
Potency [13]: inactive
Potency [14]: inactive
Potency [15]: inactive
Potency [16]: inactive
Potency [17]: inactive
Potency [2]: 23.7 µM (active) and 4.18 µM (active)
max response [3]: 43.3%
Potency [4]: 14800 nM (active)

NCCCC(O)(P(=O)(O)O)P(=O)(O)O
Potency [6]: inactive
Potency [7]: inactive
Potency [8]: inactive
Potency [9]: inactive
Potency [10]: inactive
Potency [11]: inactive
Potency [12]: inactive
Potency [13]: inactive
Potency [14]: inactive
Potency [15]: inactive
Potency [16]: inactive
Potency [17]: inactive
Potency [18]: inactive
outcome [1]: inactive
max response [2]: -6.79%
max response [3]: 17.7% and -6.17%
max response [4]: 0.802%
outcome [4]: inactive

CN1CCN(c2c(F)cc3c(=O)c(C(=O)O)cn(CCF)c3c2F)CC1
Potency [6]: inactive
Potency [7]: inactive
Potency [8]: inactive
Potency [9]: inactive
Potency [10]: inactive
Potency [11]: inactive
Potency [12]: inactive
Potency [13]: inactive
Potency [14]: inactive
Potency [15]: inactive
Potency [16]: inactive
Potency [17]: inactive
Potency [18]: inactive

COc1nc(N)nc2c1ncn2[C@@H]1O[C@H](CO)[C@@H](O)[C@@H]1O
Potency [6]: inactive
Potency [7]: inactive
Potency [8]: inactive
Potency [9]: inactive
Potency [10]: inactive
Potency [11]: inactive
Potency [12]: inactive
Potency [13]: inactive
Potency [14]: inactive
Potency [15]: inactive
Potency [16]: inactive
Potency [17]: inactive
Potency [18]: inactive
max response [1]: -2.22% and 4.78%
outcome [2]: inactive
outcome [3]: inactive
max response [4]: -9.88% and 4.97%
outcome [5]: inactive
outcome [19]: inactive
